Experimental data from the supplement of paper PMC6555819.

Assays:
Assay in all cases: PBM binding z-score (relative to random genomic background probes); higher = stronger binding; sequences stand for … in GC…GCGATTGACAGCGTAGAATGAAGG
[1] = tested on: PPARg:RXRa DBDmut IVT, anti-RXR (DBD mutation: RXRa K156A/R161A, NR concentration 270 nM, RXRa partner concentration 90 nM)
Method in brief: (§1)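 Regression normalization was applied to scanned fluorescence from custom Agilent 4×180K protein-binding microarrays. Before scanning, arrays were incubated 1 h with ligand-free nuclear receptor dimers, and binding was detected with antibodies against each partner (one per run). Binding z-scores use the random background probes as reference.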

[2] = tested on: PPARg:RXRa IVT, anti-PPARg (NR concentration 270 nM, RXRa partner concentration 90 nM)
Method in brief: as §1

[3] = tested on: PPARg DBDmut:RXRa IVT, anti-PPARg (DBD mutation: PPARg1 K132A/R137A, NR concentration 270 nM, RXRa partner concentration 90 nM)
Method in brief: as §1

[4] = tested on: PPARg DBDmut IVT, anti-PPARg (DBD mutation: PPARg1 K132A/R137A, NR concentration 270 nM)
Method in brief: as §1

[5] = tested on: PPARg homodimer (NR concentration 180 nM)
Method in brief: as §1

[6] = tested on: PXR:RXRa (NR concentration 270 nM, RXRa partner concentration 90 nM)
Method in brief: as §1

[7] = tested on: PXR homodimer (NR concentration 270 nM)
Method in brief: as §1

[8] = tested on: RARa:RXR (NR concentration 270 nM, RXRa partner concentration 90 nM)
Method in brief: as §1

[9] = tested on: RARa homodimer (NR concentration 270 nM)
Method in brief: as §1

[10] = tested on: RARb:RXRa (NR concentration 270 nM, RXRa partner concentration 90 nM)
Method in brief: as §1

Sequence | PBM binding z-score [1] | PBM binding z-score [2] | PBM binding z-score [3] | PBM binding z-score [4] | PBM binding z-score [5] | PBM binding z-score [6] | PBM binding z-score [7] | PBM binding z-score [8] | PBM binding z-score [9] | PBM binding z-score [10]
GCGAGCAGGCCATTTGGGTCACTCAATGACGGGC | 0.844 | 2.03 | -1.33 | -0.968 | 0.0566 | 0.738 | 0.189 | 0.937 | -0.309 | 1.69
ATCTCTAGGTAACAAGTTCAGTGTAAGAGAGGAC | 3.42 | 2.96 | 0.813 | 1.82 | 1.08 | 1.61 | 2.33 | 1.09 | 1.11 | 1.78
GATAGCAGGCCATTTGGGTCACTCAATGACGGGC | 3.66 | 3.5 | -0.0916 | -0.698 | -0.0574 | 0.523 | 0.0979 | 0.747 | -0.472 | 1.55
ATCTCTAGGTAAAAATTCAGTGAATCCCGAGGAT | 1.24 | 1.17 | 1.27 | 1.13 | 0.243 | -0.0506 | -0.317 | -0.0791 | 0.766 | 0.165
AGTACGAGGGCACGCTGAGTTGATAGCAGAGTAG | 2.66 | 2.52 | 0.166 | 0.462 | 0.0101 | 1.4 | 0.398 | 0.957 | -0.0662 | 2.64
ATCTCTAGGTATCAAGTTCAGTGAAAGAGAGGAC | 0.507 | 1.03 | 1.04 | 1.12 | 0.949 | 1.05 | 2.18 | 0.725 | 1.18 | 1.59
ATCTCTAGGTAAAAGTTCAGTCAATCCCGAGGAT | 2.32 | 4.22 | 1.46 | 1.49 | 1.74 | 2.36 | 2.13 | 1.68 | 1.1 | 2.64
CGAACGAGGGCATGAGTTGACAGCAAATGCCGAT | 2.75 | 2.11 | -0.484 | -0.439 | 0.454 | 0.679 | 0.0292 | 0.954 | -0.609 | 2.21
ACTATTAGTTGACTTAGGCCAACCGATACGACGC | 0.581 | 0.623 | 1.41 | 1.22 | 1.1 | 0.168 | 0.397 | 0.152 | 0.685 | 0.896
TCTTGTAGGTCAAGCAGGTTAAGAAAGCCTGAGT | 7.24 | 8.12 | 1.76 | 1.83 | 1.66 | 3.63 | 0.673 | 3.68 | 0.596 | 4.34
ACTATTAGTCGACTTAGGGCAACCGATACGACGC | 0.19 | 0.646 | 0.629 | 1.12 | -0.309 | -0.188 | -0.351 | 0.128 | -0.494 | 0.711
ATCTCTAGGTACAGTTCAGTGAAAGATCGATAGA | 0.631 | 0.726 | 1.18 | 1.5 | 0.523 | 0.814 | 0.988 | 0.458 | 1.24 | 0.918
TCTTGTAGATCAATAGAGGTTGAGAAAGTGCGCT | 1.55 | 0.494 | 0.467 | 0.307 | -0.399 | 1.01 | -0.0662 | 0.48 | -0.121 | -0.0211
TCTTGTAGATCAATAGAGGTTAAGTAAGTGCGCT | 1.78 | 1.22 | 0.705 | 0.692 | 0.3 | 3.96 | 0.52 | 2 | 0.239 | 0.993
AGAATGAGGTTAAGATCCGGGAAACAGAATACAT | 2.97 | 2.71 | 1.45 | 0.576 | 0.097 | 0.953 | 0.0989 | 2 | 0.396 | 1.88
TAGCCTAGGTCATGGGCCAGTAGACCACGCGAAC | 1.37 | 3.63 | 0.0866 | 0.107 | 0.936 | 1.5 | -0.436 | 2.64 | -0.0215 | 3.92
ACAGTCAGGTGATGAAGGTAACTCAGGCTATCAT | 0.347 | 0.415 | 0.348 | 0.294 | 0.022 | -0.36 | -0.211 | 0.136 | -0.284 | 0.503
CCTTACGGGGCACTCCAGGTTATAGCATCGGAGT | 0.818 | 0.578 | -0.912 | -1.1 | 0.148 | 0.683 | -0.195 | 0.828 | -0.55 | 1.05
TTACCAAGGTGAGCTGAGCTCGTTGATCCAACTC | 0.946 | 1.2 | 0.0399 | 0.147 | -0.967 | -0.427 | -0.854 | 0.0745 | -1.22 | 0.907
CCGACTGGGGCAGAAAGGTTGCCATACCATCCGG | 1.37 | 1.17 | -1.21 | -1.54 | -0.128 | -0.241 | -0.699 | -0.0627 | -0.964 | 0.6
ACTAGTTGGTCAGCTGAGGTCACACAGAATTCGG | 1.48 | 3.02 | 0.452 | 0.375 | 2.18 | 5.36 | 1.87 | 4.56 | 0.455 | 3.72
ATATGTAGTTTACATCCGGGTCATTCAGGCTATG | 1.36 | 2.27 | 1.09 | 1.65 | 1.01 | 2.91 | 3.16 | 2.85 | 0.262 | 1.51
CCTCGGAGGACAGAAGGTCAGAACTGTCCGCTTT | 0.127 | -0.242 | -0.806 | -1.38 | 0.826 | 1.1 | 0.0205 | 1.7 | 0.442 | 2.85
TTACCAAGGTGTAGGTCGTTGATCCCTCTGTAGA | -0.191 | 0.759 | -0.595 | 0.0644 | 0.0452 | 0.444 | -0.501 | 0.688 | -0.329 | 0.379

Sequence | PBM binding z-score [1] | PBM binding z-score [2] | PBM binding z-score [3] | PBM binding z-score [4] | PBM binding z-score [5] | PBM binding z-score [6] | PBM binding z-score [7] | PBM binding z-score [8] | PBM binding z-score [9] | PBM binding z-score [10]
TCTATTAGTTGAAGTGCAACCGACGAGTCCGTTT | 2.28 | 0.306 | 0.956 | 1 | 0.829 | 0.982 | 1.24 | 0.832 | 0.781 | 0.825
TAGCCTAGGTCATTCAGGGGCCAGTCTAGAAAGC | 1.37 | 2.68 | 0.235 | 0.0209 | 2 | 2.58 | -0.494 | 3.47 | -0.518 | 3.75
TCAGACAGGTGAAGGCAACTCAGGTACGCAGTCG | 2.4 | 0.632 | -0.586 | -0.648 | 0.236 | 0.249 | -0.101 | 0.507 | -0.314 | 0.923
TCTAGCAGGCCAGAGGGTCACTCAAGAGGTACGG | 0.944 | 0.645 | -0.27 | -1.24 | 0.106 | 1.57 | -0.442 | 2.03 | -0.734 | 2.09
CCTAGTAGGTCAGGAGGTCACACACCGGATATGA | 7.03 | 7.47 | 1.73 | 1.02 | 4.99 | 4.94 | 1.33 | 6.63 | 3.21 | 4.72
GCTTGTAGCTCAAGGTTAAGAAAGACTAAGCTAA | -0.582 | -0.296 | -0.734 | -0.739 | -0.599 | 0.28 | -0.587 | 0.556 | -0.601 | 0.721
CGAACTAGGTCAAGGACAGGGAATCTCCGCACGC | 8.32 | 7.95 | 1.81 | 0.477 | 3.11 | 1.05 | 0.302 | 2.12 | 0.471 | 4
TCTTGTAGATCTACAGGAGGTTAAGAAAGATCGA | 0.98 | 0.28 | 0.42 | 1.12 | -0.349 | 0.739 | -0.569 | 0.866 | -0.41 | 0.172
TCTGCTAGGTCAGTAGGTCAGCTAACGAGCTGCC | 4.75 | 6.23 | 0.586 | 0.0507 | 0.729 | 1.3 | -0.386 | 2.58 | -1.38 | 3.79
ACTAGTTGGTGAGCTGAGGTCACACACAATTCGG | 0.913 | 1.97 | 0.121 | 0.0784 | 2.24 | 4.76 | 1.9 | 4.65 | 0.439 | 2.98
TAGCCTAGGTCATGCTGGCCAGTATAGTGTCGGC | 1.89 | 3.11 | 0.437 | -0.89 | 0.715 | 1.16 | -0.737 | 2.21 | -0.528 | 3.84
GCTACTAGTTGAAAGGGCAACCGAATGATTCTCG | 0.65 | 1.33 | 0.246 | -0.547 | 0.922 | 0.637 | -0.0671 | 1.32 | -0.371 | 1.95
ACTGACAGGTGAGTGAAGGTAACTCAGCTGGACG | 0.237 | 1.07 | 0.18 | -0.257 | -0.647 | -0.21 | -0.633 | 0.381 | -0.0244 | 0.482
ACAGACAGGTGATCAAGGTAACTCAGGCTATCAT | 0.0346 | 0.406 | -0.281 | 0.238 | 0.161 | -0.179 | 0.0426 | 0.35 | 0.298 | 0.165
CCTACTGGGCCAAAGGTCATTTATTCCAATGCTC | 5.13 | 6.94 | 0.54 | 0.179 | 5.03 | 5.54 | 1.8 | 6.34 | 2.22 | 4.25
CAAACTAGGTCAAGGTCATAGTCGGTTTGTGCCA | 8.52 | 8.68 | 4.59 | 1.94 | 4.4 | 5.2 | 2.73 | 5.56 | 1.31 | 4.97
GGATCGAGGGCAAGTTGATAGCAGAGTTTGATGG | 3.34 | 2.56 | -0.16 | -0.137 | 1.07 | 0.76 | 0.825 | 0.165 | 0.158 | 2.49
GCTTACGGGTCAGAGGTTATAGCATGAATAGAAT | 2.54 | 4.73 | 0.344 | 0.535 | 2.65 | 3.89 | 0.491 | 5.92 | 0.521 | 3.58
ACTTACGGGTCAACGAGGTTAAAGCACGCGTATA | 3.22 | 4.19 | 0.985 | 1.02 | 2.28 | 5.38 | 3.33 | 5.36 | 0.479 | 4.53
ACTATTAGTTGACTTAGGACAACCGATACGACGC | -0.129 | 0.214 | 1.42 | 1.67 | 1.07 | 0.411 | 0.511 | 0.675 | 0.875 | 0.665
CCAGCCAGGTGAAAGGTAACTCAGTCTGGTACGC | 2.75 | 3.85 | -0.331 | -0.965 | 1.03 | 0.479 | -0.522 | 1.32 | -0.603 | 0.935
CCTCGGAGGACGACAGGAGGTCAGAGCTGCCAGA | -0.728 | -0.00812 | -0.427 | -1.79 | 1.19 | 1.89 | -0.155 | 2.06 | 0.247 | 2.18
CGAACTAGGTCATCCAGGACAATGAATACATTGA | 7.89 | 8.42 | 3.32 | 1.7 | 1.95 | 2.1 | 2.1 | 2.31 | 0.706 | 3.87
CGTCCAAGGTTATAGGAGGTCAGTGAAGACAGAT | 1.11 | 2.3 | 0.293 | 0.256 | 3.21 | 5.24 | 1.46 | 3.66 | 0.744 | 3.48
